High-throughput results as filed in PubChem.
An excerpt weighted towards active compounds, which were near 1.7% of everything screened.
GLP1R ag: activates the human GLP-1 receptor. Potency, µM (titrated, usually from 45.6 µM), actives largely listed as activators. HEK293 GLP-1R CRE-luciferase, luminescence, 4-6 h; cells express a hypersensitive GLP-1R form. AID 624172. 380,000 compounds, 0.007% hits
Target sequence (P43220 whole entry, looked up): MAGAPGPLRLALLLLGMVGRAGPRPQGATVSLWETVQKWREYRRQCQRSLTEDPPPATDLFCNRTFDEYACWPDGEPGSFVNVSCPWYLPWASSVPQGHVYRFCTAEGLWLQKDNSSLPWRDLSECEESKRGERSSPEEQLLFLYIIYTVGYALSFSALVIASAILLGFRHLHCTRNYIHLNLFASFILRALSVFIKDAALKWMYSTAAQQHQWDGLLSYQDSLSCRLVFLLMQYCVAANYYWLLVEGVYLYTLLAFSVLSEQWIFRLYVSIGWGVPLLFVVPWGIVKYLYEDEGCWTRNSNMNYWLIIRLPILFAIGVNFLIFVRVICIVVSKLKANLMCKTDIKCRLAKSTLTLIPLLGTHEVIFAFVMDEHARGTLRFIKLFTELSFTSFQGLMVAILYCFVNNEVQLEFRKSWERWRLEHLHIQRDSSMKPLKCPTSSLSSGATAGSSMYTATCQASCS
PTHR1 agonist: agonists of human PTHR1 parathyroid hormone receptor; HEK293 GP2 PTHR1 cells, GloSensor cAMP luminescence, 1 h; AID 743266; 410,000 compounds, 0.075% hits; Q03431; Potency, µM (doses to about 115 µM), most hits filed as activators; further: nearly all actives have a fitted effect of over 55% in size
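HEK-293-derived GP2 cells expressing PTHR1 and a GloSensor cAMP reporter, 3,000/well, plated overnight, given luciferin plus IBMX (each 0.5 mM as added) for 1 h at 37 °C, then compound for 1 h at 37 °C. Luminescence was read after 15 min at room temperature.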
HEK293 tox: cytotoxic in the GLP-1 receptor inverse agonist counter-screen; HEK293 cAMP-luciferase reporter cells, luminescence, 24 h; Potency, µM (series often up to 38.3 µM), actives largely listed as inhibitors; 410,000 compounds, 0.13% hits; AID 624418;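 further: loss of luciferase light is scored as toxicity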
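Here, cytotoxicity is scored as loss of luminescence. The MLSMR collection was tested on cells seeded in medium containing 10% Nu serum, with a 24 hr compound exposure preceded by 12 hours of culture.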
GLP-1R inv ag: inverse agonists of human GLP-1 receptor; Potency, µM (top dose mostly 38.3 µM), hits mostly inhibitors; HEK293 GLP-1R CRE-luciferase, luminescence, 24 h; GLP-1R form is constitutively active; 410,000 compounds, 1.6% hits; AID 624417; P43220; further: nearly all actives have a fitted effect of over 55% in size
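Stable HEK293 clone (constitutively active GLP-1R + cAMP-response luciferase); 200 cells/uL plated, 12 h pre-culture, compound 24 hr, 37 deg C/5% CO2; detection reagent 12 min RT; luminescence.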
Each line names hits and unclear results; the compound was inactive in the other large screens. The call rests on the fitted dose curve; in most records, active means well fitted curve in the direction sought with a large enough effect; inconclusive means small, poorly fitted or top-dose-only effect, or another doubt; inactive means no such curve, though single readings can be large; an effect the other way counts as inactive or inconclusive.

O=C(CCl)Nc1cc(SCC(O)CO)cc([N+](=O)[O-])c1 (configuration not stated)	HEK293 tox 4µM, GLP-1R inv ag inconclusive
O=C1C=C(c2c(O)ccc3ccccc23)c2ccccc2C1=O	HEK293 tox 10µM, GLP-1R inv ag inconclusive
C[C@@H]1CCCCO[C@H](CN(C)Cc2ccccc2)[C@@H](C)CN([C@H](C)CO)C(=O)c2cc(NC(=O)c3ccccc3)ccc2O1	GLP-1R inv ag inconclusive
O=C(Nc1cccc(Cl)c1)c1cc(S(=O)(=O)NCCc2ccc(Cl)cc2)ccc1F	HEK293 tox inconclusive, GLP-1R inv ag 5.6µM
CN1CCN(CCCN2c3ccccc3Sc3ccc(C(F)(F)F)cc32)CC1	HEK293 tox inconclusive, GLP-1R inv ag 8.9µM
COc1ccc(NC(=O)Nc2ccc3c(c2)C(=O)N([C@H](C)CO)C[C@H](C)[C@@H](CN(C)Cc2ccc(Cl)c(Cl)c2)OCCCC[C@@H](C)O3)cc1	GLP-1R inv ag 3.2µM
C[C@@H]1[C@H](O)[C@@H](C)C=CC=CCCC=CC=CC=CC=C[C@H](O[C@H]2O[C@@H](C)[C@H](O)[C@@H](N)[C@@H]2O)CC2O[C@](O)(C[C@@H](O)[C@H](O)CC[C@@H](O)C[C@@H](O)C[C@@H](O)CC(=O)O[C@H]1C)C[C@H](O)[C@H]2C(=O)O	none (no result: PTHR1 agonist, HEK293 tox, GLP-1R inv ag)
CCCCCN1C(=O)c2ccccc2[C@@]2(C(=O)OCC)Cc3cc(OC)ccc3[C@@H]12	HEK293 tox inconclusive, GLP-1R inv ag 8.9µM
C[C@]12CCC3C(CCC4=C(Cl)C(=O)CC[C@@]43C)C1CCC2O (some centres not stated)	none (no result: PTHR1 agonist, HEK293 tox, GLP-1R inv ag)
C[C@]12CCC(=O)C=C1CC[C@@H]1[C@H]3CC[C@](C)(O)[C@@]3(C)CC[C@@H]12	none (no result: PTHR1 agonist, HEK293 tox, GLP-1R inv ag)
CCC(=C(c1ccc(OC)cc1)c1ccc(OC)cc1)c1cn(CC(O)CN2CCN(C)CC2)c2ccccc12 (configuration not stated)	HEK293 tox inconclusive, GLP-1R inv ag 10µM
COC(=O)C1=C(c2ccccc2OCc2ccccc2)C[C@@H]2CC[C@H]1N2C(=O)NCc1ccc(N(C)C)cc1	GLP-1R inv ag inconclusive
CC1(O)CCC2C3CCC4=CC(=O)CCC4(C)C3(F)C(O)CC21C (configuration not stated)	none (no result: PTHR1 agonist, HEK293 tox, GLP-1R inv ag)
COCCNCCOc1ccc(C(C)(C)c2ccccc2)cc1	GLP-1R inv ag 10µM
COc1ccc2c(c1)CCc1c(C(=O)Nc3c(C)nn(Cc4ccccc4C)c3C)noc1-2	GLP-1R inv ag 10µM (no result: GLP1R ag)
C=C1CC2(CC(c3ccccc3)OC(c3ccccc3)C2)OC1=O (configuration not stated)	HEK293 tox inconclusive, GLP-1R inv ag inconclusive
Cc1ccc(Cn2nnnc2CN2CCC(n3nnc4cc(C(F)(F)F)ccc43)CC2)cc1	GLP-1R inv ag 10µM
COc1ccccc1N1CCN(Cc2ccc(Br)cc2)CC1	GLP-1R inv ag 10µM
O=C(c1[nH]c(C(F)(F)F)nc1-c1ccccc1)N1CCc2c([nH]c3ccccc23)C1	HEK293 tox inconclusive, GLP-1R inv ag inconclusive
CCOC(=O)C1CCCN(c2ccc([N+](=O)[O-])c3nonc23)C1 (configuration not stated)	GLP1R ag inconclusive, HEK293 tox 10µM
COc1ccccc1/C=C/C1(C(=O)NC2CCCC2)CC(=O)N1c1ccc(F)cc1 (configuration not stated)	HEK293 tox inconclusive, GLP-1R inv ag 3.5µM
COC(=O)C1=C(c2cccc(OCc3ccccc3)c2)C[C@@H]2CC[C@H]1N2C(=O)NCc1cccc(OC)c1	GLP-1R inv ag inconclusive
O=c1nc(/C=C/c2ccc(Cl)cc2Cl)cc(C(F)(F)F)[nH]1	GLP-1R inv ag 4µM
Cc1cccc(NP(=O)(Oc2ccccc2F)Oc2ccccc2F)c1	HEK293 tox inconclusive, GLP-1R inv ag 11µM
CN(C)CCc1c[nH]c2cccc(O)c12	none (no result: PTHR1 agonist, HEK293 tox, GLP-1R inv ag)
CC[C@@]1(c2ccccc2OC)ON(c2ccccc2C(F)(F)F)C1=O	none
CCOC(=O)[C@]12Cc3cc(OC)ccc3[C@H]1N(Cc1ccccc1)C(=O)c1cc(F)c(F)cc12	GLP-1R inv ag inconclusive
O=C1c2ccccc2C(=O)c2ccccc21	none (no result: PTHR1 agonist, HEK293 tox, GLP-1R inv ag)
CCCCCCCSc1cc(OC)c(CCNC)cc1OC	HEK293 tox inconclusive, GLP-1R inv ag inconclusive
Nc1ccc2c(c1)C(=O)C(=O)c1ccccc1-2	HEK293 tox 3.5µM, GLP-1R inv ag inconclusive
Cn1nc(-c2ccc(C(=O)Nc3ccc(OC(F)(F)F)cc3)cc2)c2ccccc2c1=O	none (no result: GLP1R ag)
COc1cc(OC)c(OC)cc1CN1CCc2nc(N3CCN(c4ccccc4F)CC3)ncc2C1	none (no result: GLP1R ag)
O=C(Nc1ccc(Br)cc1)c1ccc(F)c(S(=O)(=O)N2CCCc3ccccc32)c1	GLP-1R inv ag 3.2µM (no result: GLP1R ag)
Cc1cc(N=Nc2ccccc2C)ccc1N	GLP-1R inv ag 10µM
O=C(NCCc1ccccc1)c1ccc2nccnc2c1	GLP-1R inv ag 5µM
CC1(Cc2ccc(C(F)(F)F)nc2)C(=O)Nc2cc(-c3ccccc3Cl)ccc21 (configuration not stated)	GLP-1R inv ag inconclusive
c1ccc(N2CCN(c3nc(NCc4ccco4)c4ccccc4n3)CC2)cc1	HEK293 tox inconclusive, GLP-1R inv ag 7.1µM
C[C@@H]1CN([C@@H](C)CO)C(=O)c2c(c3ccccc3n2C)-c2ccccc2CO[C@H]1CN(C)S(=O)(=O)c1ccc(C(F)(F)F)cc1	none
CN(C)C1(CNC(=O)Nc2ccc(Cl)c(Cl)c2)CCCCC1	HEK293 tox inconclusive, GLP-1R inv ag 4µM
NC(Cc1ccc(Oc2cc(I)c(O)c(I)c2)c(I)c1)C(=O)O (configuration not stated)	none (no result: PTHR1 agonist, HEK293 tox, GLP-1R inv ag)
NS(=O)(=O)c1ccc(NC2=CC(=O)C(=O)c3ccccc32)cc1	HEK293 tox inconclusive
CCN(CC)CCNc1ccc(CO)c2oc3ccccc3c(=O)c12	HEK293 tox inconclusive, GLP-1R inv ag inconclusive
CCN1C(=O)NC(=O)/C(=C/c2cc(C)n(-c3sc(C)c(C)c3C#N)c2C)C1=O	HEK293 tox inconclusive, GLP-1R inv ag inconclusive
C[N+](C)(C)CCOC(=O)C(O)(c1ccccc1)c1ccccc1	none (no result: PTHR1 agonist, HEK293 tox, GLP-1R inv ag)
CCOC(=O)C(O)(c1ccc(NC(=S)NC(=O)c2ccc(Cl)cc2Cl)c(C)c1)C(F)(F)F (configuration not stated)	HEK293 tox inconclusive, GLP-1R inv ag 4µM
Cc1cc(C)cc(NC(=O)CCCn2c3ccccc3c(=O)c3ccccc32)c1	GLP-1R inv ag 3.5µM (no result: GLP1R ag)
Cc1nc2ccc(NC(=O)c3cccc(S(=O)(=O)N(C)c4ccccc4)c3)cc2s1	HEK293 tox inconclusive, GLP-1R inv ag 5.6µM
CCc1ccc(NC(=O)c2ccc(F)c(S(=O)(=O)N3CCc4ccccc4C3)c2)cc1	GLP-1R inv ag 8.9µM (no result: GLP1R ag)
CCCCCSc1cc(OC)c(CCNC)cc1OC	HEK293 tox inconclusive, GLP-1R inv ag 4µM
O=C(Nc1cc(Sc2nc3ccccc3s2)cc([N+](=O)[O-])c1)c1ccccc1	HEK293 tox inconclusive, GLP-1R inv ag inconclusive
CCOC(=O)c1c(C)n(-c2ccc(C)cc2)c2c(C(C(C)=O)C(=O)O)c(Br)c(O)c(O)c12 (configuration not stated)	HEK293 tox inconclusive
